Where “and” joins values, the source holds several entries; their conditions need not be identical. Equal entries are not always repeated. Results filed as inconclusive are left out. Calls of active or inactive are those of the source. The calls were made as follows, unless noted: active = hit-call score of the fitted dose curve at least 0.9, where 1 is the maximum; inconclusive = response in the unintended direction; inactive = score below 0.9.

The test system of assay [1] is turtle Androgen Receptor (AR), gene 101947425. The experiment in a line: ATG_trAR_XSP2: Attagene TRANS-FACTORIAL Multi-Species (XSP2) HepG2 Assay for turtle Androgen Receptor (AR) (AID 2283815). A digest of the protocol: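 HepG2 cells transiently transfected with GAL4-UAS reporter units for chimeric NR-Gal4 receptors; 24 h dosing in presence of 3 nM 6-alpha-fluorotestosterone and 1.5 nM norgestrel. Reporter mRNA by RT-PCR and capillary electrophoresis, gain of signal versus DMSO.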

The target in assay [2] is chicken Estrogen Receptor (ERa), ESR1 (gene 396099) (UniProt P06212). Briefly: ATG_chERa_XSP2: Attagene TRANS-FACTORIAL Multi-Species (XSP2) HepG2 Assay for chicken Estrogen Receptor (ERa) (AID 2283817).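 Also: actives raise reporter signal above DMSO so AC50 reflects ER activation.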 Summed up: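 HepG2 cells transiently transfected with multiplexed GAL4-UAS reporter units expressing chimeric chicken ERa-Gal4; 24 h compound exposure. Reporter mRNA measured by RT-PCR with 6-FAM labelling, HpaI digestion and capillary electrophoresis; gain-of-signal fitted versus DMSO.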

Assay [3] relates to zebrafish Estrogen Receptor (ER2a), gene 317734. The experiment in a line: ATG_zfER2a_XSP2: Attagene TRANS-FACTORIAL Multi-Species (XSP2) HepG2 Assay for zebrafish Estrogen Receptor (ER2a) (AID 2283818).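 Also: hits raise reporter mRNA so AC50 reflects activation of zebrafish ER2a.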 Summed up: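 HepG2 cells transiently transfected with GAL4-UAS reporter units and chimeric zebrafish ER2a-Gal4, exposed 24 h; medium contains 3 nM 6-alpha-fluorotestosterone and 1.5 nM norgestrel. Reporter mRNA quantified by RT-PCR, HpaI digestion, capillary electrophoresis; gain versus DMSO.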

Assay [4] relates to frog Estrogen Receptor (ER), gene 398734. Briefly: ATG_frER1_XSP2: Attagene TRANS-FACTORIAL Multi-Species (XSP2) HepG2 Assay for frog Estrogen Receptor (ER) (AID 2283821).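 Also: hits raise reporter mRNA above DMSO baseline so potency means agonist or activator.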 A digest of the protocol:
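HepG2, transient MRTU transfection, chimeric NR-GAL4/UAS reporters; 24 h compound exposure, 24-well. Readout: reporter mRNA via RT-PCR + capillary electrophoresis, fluorescence. Positive fit vs DMSO baseline.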

For assay [5], the system named is zebrafish Estrogen Receptor (ER2b), gene 317733. The experiment in a line: ATG_zfER2b_XSP2: Attagene TRANS-FACTORIAL Multi-Species (XSP2) HepG2 Assay for zebrafish Estrogen Receptor (ER2b) (AID 2283823).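 Also: fitted upward as reporter gain over DMSO so potency reflects activation.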 Summed up: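 HepG2 human liver cells transiently transfected with multiplexed GAL4-UAS reporter units expressing chimeric NR-Gal4 proteins; compounds dosed for 24 h. Reporter mRNA quantified by RT-PCR, 6-FAM labelling and capillary electrophoresis; gain-of-signal fitted against DMSO baseline.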

Assay [6] is described as follows: ATG_M_32_XSP2: Attagene TRANS-FACTORIAL Multi-Species (XSP2) HepG2 Assay for M19 Transcription Factor (Internal Marker) (AID 2283826). A digest of the protocol: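 Read-out: reporter mRNA quantified by RT-PCR, FAM labeling, HpaI digestion and capillary electrophoresis, 24 h after dosing transfected HepG2 cells. Medium carried 3 nM 6-alpha-fluorotestosterone plus 1.5 nM norgestrel; gain of signal fitted against DMSO.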

In assay [7] the target is Estrogen receptor (Homo sapiens) (UniProt P03372). Briefly: ATG_hERa_XSP2: Attagene TRANS-FACTORIAL Multi-Species (XSP2) HepG2 Assay for human Estrogen Receptor (ERa) (AID 2283827). Summed up: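 HepG2 cells transiently transfected with multiplexed GAL4-UAS reporters driven by chimeric receptor-Gal4 proteins, dosed 24 h with 3 nM 6-alpha-fluorotestosterone and 1.5 nM norgestrel present. Reporter mRNA by RT-PCR and capillary electrophoresis; gain-of-signal fit versus DMSO.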

Assay [8] relates to frog Estrogen Receptor (ER2), gene 100174814. The experiment in a line: ATG_frER2_XSP2: Attagene TRANS-FACTORIAL Multi-Species (XSP2) HepG2 Assay for frog Estrogen Receptor (ER2) (AID 2283828). Summed up: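 Human liver HepG2, transient MRTU transfection (TRANS format, exogenous NR–Gal4). 24 h cpd exposure. Total RNA → RT → PCR → FAM label → HpaI cut → CE. Positive direction vs DMSO.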

Assay [9] addresses Peroxisome proliferator-activated receptor gamma (Homo sapiens) (UniProt P37231). Briefly: ATG_hPPARg_XSP2: Attagene TRANS-FACTORIAL Multi-Species (XSP2) HepG2 Assay for human Peroxisome Proliferator-activated Receptor gamma (PPARg) (AID 2283829).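 Also: actives raise reporter mRNA above DMSO so AC50 reflects PPARg activation.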 Summed up:
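Reporter transcripts were measured by RT-PCR, fluorescent labeling, HpaI digestion and capillary electrophoresis, relative to DMSO, 24 h post-dosing. Transiently transfected HepG2 expressed NR-Gal4 chimeras regulating GAL4-UAS reporters; medium contained 3 nM 6-alpha-fluorotestosterone plus 1.5 nM norgestrel.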

Assay [10] addresses mouse Peroxisome Proliferator-activated Receptor gamma (PPARg), Pparg (gene 19016) (UniProt P37238). Briefly: ATG_mPPARg_XSP2: Attagene TRANS-FACTORIAL Multi-Species (XSP2) HepG2 Assay for mouse Peroxisome Proliferator-activated Receptor gamma (PPARg) (AID 2283830).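 Also: hits are gains in reporter mRNA above DMSO so AC50 marks activation.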 A digest of the protocol: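 HepG2 cells transiently transfected with GAL4-UAS reporter units for chimeric NR-Gal4 proteins including mouse PPARg, exposed 24 h; medium contained 3 nM 6-alpha-fluorotestosterone and 1.5 nM norgestrel. Reporter mRNA quantified by RT-PCR, HpaI digestion and capillary electrophoresis, vs DMSO.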

Assay [11] deals with Nuclear receptor subfamily 1 group I member 2 (Mus musculus) (UniProt O54915). Briefly: ATG_mPXR_XSP2: Attagene TRANS-FACTORIAL Multi-Species (XSP1) HepG2 Assay for mouse Pregnane X Receptor (PXR) (AID 2283831). Summed up:
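Reporter transcripts measured after 24 h dosing by RT-PCR with 6-FAM labelling, HpaI digestion and capillary electrophoresis. Transiently transfected HepG2 with NR-Gal4 chimeras; increase over DMSO baseline scored.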

Assay [12] deals with zebrafish Thyroid Hormone Receptor alpha (TRa), thraa (gene 30670) (UniProt Q98867). The experiment in a line: ATG_zfTRa_XSP2: Attagene TRANS-FACTORIAL Multi-Species (XSP1) HepG2 Assay for zebrafish Thyroid Hormone Receptor alpha (TRa) (AID 2283832).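 Also: actives raise zebrafish TRa-Gal4 reporter transcript above DMSO baseline.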 A digest of the protocol: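 HepG2 cells transiently transfected with multiplexed GAL4-UAS reporter units expressing chimeric NR-Gal4 proteins; 24 h after dosing, reporter mRNA measured by RT-PCR, FAM labelling, HpaI digestion and capillary electrophoresis; gain of signal versus DMSO baseline.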

Assay [13] deals with zebrafish Peroxisome Proliferator-activated Receptor gamma (PPARg), gene 557037. The experiment in a line: ATG_zfPPARg_XSP2: Attagene TRANS-FACTORIAL Multi-Species (XSP2) HepG2 Assay for zebrafish Peroxisome Proliferator-activated Receptor gamma (PPARg) (AID 2283833).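 Also: actives increase reporter signal over DMSO so AC50 reflects activation.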 Summed up:
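After 24 h chemical exposure, RNA from transiently transfected HepG2 (chimeric NR-Gal4 TRANS reporters) was reverse-transcribed, PCR-amplified, 6-FAM-labelled, HpaI-cut and sized by capillary electrophoresis. Induction was scored in the positive direction relative to DMSO.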

The subject of assay [14] is turtle Thyroid Hormone Receptor, alpha (TRa), gene 101949057. The experiment in a line: ATG_trTRa_XSP2: Attagene TRANS-FACTORIAL Multi-Species (XSP1) HepG2 Assay for turtle Thyroid Hormone Receptor, alpha (TRa) (AID 2283834).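 Also: hits raise reporter mRNA over the DMSO baseline so AC50 marks activators.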 Summed up:
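Turtle TRa-Gal4 chimera activity in transfected human HepG2 cells: reporter transcripts quantified by RT-PCR, 6-FAM labelling and capillary electrophoresis 24 h post-dosing; positive direction versus DMSO, medium containing 3 nM 6-alpha-fluorotestosterone and 1.5 nM norgestrel.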

A short description of assay [15]: ATG_M_61_XSP2: Attagene TRANS-FACTORIAL Multi-Species (XSP2) HepG2 Assay for M61 Transcription Factor (Internal Marker) (AID 2283835; active = hit-call score of the fitted dose curve at least 0.9, where 1 is the maximum; inactive = score below 0.9;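 also: active means a rise in signal above the DMSO baseline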). A digest of the protocol:
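HepG2 cells transiently transfected with multiple GAL4-UAS reporter units; 3 nM 6-alpha-fluorotestosterone and 1.5 nM norgestrel present to stimulate androgen receptor. After 24 h compound exposure, reporter mRNA measured by RT-PCR and capillary electrophoresis fluorescence, gain-of-signal versus DMSO baseline.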

Assay [16] addresses zebrafish Thyroid Hormone Receptor beta (TRb), thrb (gene 30607) (UniProt Q9PVE4). Briefly: ATG_zfTRb_XSP2: Attagene TRANS-FACTORIAL Multi-Species (XSP1) HepG2 Assay for zebrafish Thyroid Hormone Receptor beta (TRb) (AID 2283836). A digest of the protocol:
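HepG2 cells transiently transfected with multiplexed GAL4-UAS reporter units expressing chimeric NR-Gal4 proteins; read 24 h after dosing. Reporter mRNA quantified by RT-PCR, 6-FAM labelling, HpaI digest and capillary electrophoresis; gain of signal fitted relative to DMSO.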

Assay [17] addresses zebrafish Estrogen Receptor (ER1), esr1 (gene 259252) (UniProt P57717). The experiment in a line: ATG_zfER1_XSP2: Attagene TRANS-FACTORIAL Multi-Species (XSP2) HepG2 Assay for zebrafish Estrogen Receptor (ER1) (AID 2283816). Summed up: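 HepG2 cells transiently transfected with a GAL4-UAS reporter and a chimeric zebrafish ER1-Gal4 construct, dosed 24 h. Reporter mRNA quantified by RT-PCR, labelling, HpaI digestion and capillary electrophoresis, relative to DMSO.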

Chain of chicken Estrogen Receptor (ERa), ESR1 (gene 396099) (P06212 whole entry, looked up, the tested form may be a part): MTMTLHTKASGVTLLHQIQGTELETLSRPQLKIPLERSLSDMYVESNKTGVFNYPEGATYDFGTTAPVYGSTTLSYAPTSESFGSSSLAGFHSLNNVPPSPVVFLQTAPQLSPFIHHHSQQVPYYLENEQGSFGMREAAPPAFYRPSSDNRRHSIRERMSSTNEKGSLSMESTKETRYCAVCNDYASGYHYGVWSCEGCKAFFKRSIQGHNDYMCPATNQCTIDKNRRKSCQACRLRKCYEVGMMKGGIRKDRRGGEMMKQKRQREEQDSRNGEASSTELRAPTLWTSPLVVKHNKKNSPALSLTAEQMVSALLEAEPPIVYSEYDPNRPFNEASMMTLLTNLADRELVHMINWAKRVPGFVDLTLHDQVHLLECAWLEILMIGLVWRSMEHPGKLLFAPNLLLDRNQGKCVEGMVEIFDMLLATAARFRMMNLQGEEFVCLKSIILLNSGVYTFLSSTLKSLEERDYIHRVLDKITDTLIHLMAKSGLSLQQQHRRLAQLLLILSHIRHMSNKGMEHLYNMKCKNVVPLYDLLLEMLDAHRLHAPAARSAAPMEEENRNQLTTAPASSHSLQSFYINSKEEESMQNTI
Chain of Peroxisome proliferator-activated receptor gamma (Homo sapiens) (P37231 whole entry, looked up, the tested form may be a part): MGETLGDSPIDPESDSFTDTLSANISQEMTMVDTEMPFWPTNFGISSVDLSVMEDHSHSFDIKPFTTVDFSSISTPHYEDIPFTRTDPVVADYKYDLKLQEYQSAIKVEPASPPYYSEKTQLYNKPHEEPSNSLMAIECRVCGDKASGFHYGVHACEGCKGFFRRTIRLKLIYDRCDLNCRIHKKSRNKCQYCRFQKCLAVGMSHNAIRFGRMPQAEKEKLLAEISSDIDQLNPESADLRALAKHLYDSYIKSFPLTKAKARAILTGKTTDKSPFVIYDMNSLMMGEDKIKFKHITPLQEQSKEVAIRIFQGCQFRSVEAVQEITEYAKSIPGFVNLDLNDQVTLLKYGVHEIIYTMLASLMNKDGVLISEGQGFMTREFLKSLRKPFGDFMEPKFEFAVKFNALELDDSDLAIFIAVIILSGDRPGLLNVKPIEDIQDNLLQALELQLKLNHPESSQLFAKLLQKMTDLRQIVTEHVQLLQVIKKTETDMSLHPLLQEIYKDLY
Chain of Nuclear receptor subfamily 1 group I member 2 (Mus musculus) (O54915 whole entry, looked up, the tested form may be a part): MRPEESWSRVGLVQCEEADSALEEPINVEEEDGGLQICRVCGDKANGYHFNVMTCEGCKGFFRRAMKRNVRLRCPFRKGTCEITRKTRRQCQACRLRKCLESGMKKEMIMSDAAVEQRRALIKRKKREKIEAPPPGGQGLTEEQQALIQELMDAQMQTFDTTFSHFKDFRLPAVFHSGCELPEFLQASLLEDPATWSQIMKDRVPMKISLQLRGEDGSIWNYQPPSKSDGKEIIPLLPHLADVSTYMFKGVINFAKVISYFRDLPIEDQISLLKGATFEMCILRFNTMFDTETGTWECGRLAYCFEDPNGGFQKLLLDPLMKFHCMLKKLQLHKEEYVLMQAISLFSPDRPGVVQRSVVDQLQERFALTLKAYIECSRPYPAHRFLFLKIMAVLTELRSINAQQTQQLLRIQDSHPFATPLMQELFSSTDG
Chain of Estrogen receptor (Homo sapiens) (P03372 whole entry, looked up, the tested form may be a part): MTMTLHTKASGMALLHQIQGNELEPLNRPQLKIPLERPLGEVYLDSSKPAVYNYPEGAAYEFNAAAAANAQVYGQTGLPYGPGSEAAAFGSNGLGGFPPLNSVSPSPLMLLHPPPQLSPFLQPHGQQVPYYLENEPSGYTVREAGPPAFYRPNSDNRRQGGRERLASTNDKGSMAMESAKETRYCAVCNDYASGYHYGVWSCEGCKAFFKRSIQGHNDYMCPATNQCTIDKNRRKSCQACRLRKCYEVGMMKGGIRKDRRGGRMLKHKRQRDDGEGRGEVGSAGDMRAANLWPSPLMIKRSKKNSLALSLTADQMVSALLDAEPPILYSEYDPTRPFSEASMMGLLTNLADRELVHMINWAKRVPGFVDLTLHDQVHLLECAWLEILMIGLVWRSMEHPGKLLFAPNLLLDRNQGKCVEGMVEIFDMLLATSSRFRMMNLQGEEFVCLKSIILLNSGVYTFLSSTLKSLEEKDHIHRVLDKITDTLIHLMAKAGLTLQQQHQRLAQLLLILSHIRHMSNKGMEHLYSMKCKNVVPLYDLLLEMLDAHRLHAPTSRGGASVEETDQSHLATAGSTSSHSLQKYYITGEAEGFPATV
Chain of zebrafish Thyroid Hormone Receptor beta (TRb), thrb (gene 30607) (Q9PVE4 whole entry, looked up, the tested form may be a part): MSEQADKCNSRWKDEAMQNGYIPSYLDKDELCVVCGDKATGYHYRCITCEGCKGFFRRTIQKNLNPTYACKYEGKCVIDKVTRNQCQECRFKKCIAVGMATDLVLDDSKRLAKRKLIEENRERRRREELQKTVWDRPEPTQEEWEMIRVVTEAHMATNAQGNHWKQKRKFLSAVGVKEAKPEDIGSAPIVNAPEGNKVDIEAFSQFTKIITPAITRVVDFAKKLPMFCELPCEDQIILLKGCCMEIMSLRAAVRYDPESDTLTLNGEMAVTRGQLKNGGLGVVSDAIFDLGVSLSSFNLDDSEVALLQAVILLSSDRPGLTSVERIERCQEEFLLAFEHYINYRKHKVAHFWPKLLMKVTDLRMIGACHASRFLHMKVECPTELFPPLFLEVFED
Chain of mouse Peroxisome Proliferator-activated Receptor gamma (PPARg), Pparg (gene 19016) (P37238 whole entry, looked up, the tested form may be a part): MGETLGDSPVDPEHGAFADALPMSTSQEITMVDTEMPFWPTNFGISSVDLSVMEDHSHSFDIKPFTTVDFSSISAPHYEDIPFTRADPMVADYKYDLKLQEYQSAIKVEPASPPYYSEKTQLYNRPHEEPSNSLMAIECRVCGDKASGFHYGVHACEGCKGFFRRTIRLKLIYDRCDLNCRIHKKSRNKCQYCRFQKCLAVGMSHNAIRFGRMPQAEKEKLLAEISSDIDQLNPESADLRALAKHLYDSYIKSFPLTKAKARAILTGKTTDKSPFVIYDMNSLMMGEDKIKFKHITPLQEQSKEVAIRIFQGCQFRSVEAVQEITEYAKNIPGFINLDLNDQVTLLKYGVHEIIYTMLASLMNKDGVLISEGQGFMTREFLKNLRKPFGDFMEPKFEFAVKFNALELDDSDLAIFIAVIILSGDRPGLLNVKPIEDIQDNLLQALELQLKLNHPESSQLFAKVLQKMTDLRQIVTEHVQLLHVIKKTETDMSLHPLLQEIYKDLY
Chain of zebrafish Thyroid Hormone Receptor alpha (TRa), thraa (gene 30670) (Q98867 whole entry, looked up, the tested form may be a part): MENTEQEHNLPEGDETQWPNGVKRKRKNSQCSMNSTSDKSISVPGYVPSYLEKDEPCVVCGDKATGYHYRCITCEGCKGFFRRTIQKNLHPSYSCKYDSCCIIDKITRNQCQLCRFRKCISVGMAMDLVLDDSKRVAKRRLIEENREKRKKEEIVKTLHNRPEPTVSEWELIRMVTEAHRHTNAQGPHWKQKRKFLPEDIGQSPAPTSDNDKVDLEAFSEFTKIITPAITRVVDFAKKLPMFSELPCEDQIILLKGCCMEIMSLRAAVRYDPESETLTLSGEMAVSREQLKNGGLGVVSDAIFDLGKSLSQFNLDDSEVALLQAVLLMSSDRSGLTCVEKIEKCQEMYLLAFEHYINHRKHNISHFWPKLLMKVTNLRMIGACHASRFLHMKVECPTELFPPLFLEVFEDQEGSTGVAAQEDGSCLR
Chain of zebrafish Estrogen Receptor (ER1), esr1 (gene 259252) (P57717 whole entry, looked up, the tested form may be a part): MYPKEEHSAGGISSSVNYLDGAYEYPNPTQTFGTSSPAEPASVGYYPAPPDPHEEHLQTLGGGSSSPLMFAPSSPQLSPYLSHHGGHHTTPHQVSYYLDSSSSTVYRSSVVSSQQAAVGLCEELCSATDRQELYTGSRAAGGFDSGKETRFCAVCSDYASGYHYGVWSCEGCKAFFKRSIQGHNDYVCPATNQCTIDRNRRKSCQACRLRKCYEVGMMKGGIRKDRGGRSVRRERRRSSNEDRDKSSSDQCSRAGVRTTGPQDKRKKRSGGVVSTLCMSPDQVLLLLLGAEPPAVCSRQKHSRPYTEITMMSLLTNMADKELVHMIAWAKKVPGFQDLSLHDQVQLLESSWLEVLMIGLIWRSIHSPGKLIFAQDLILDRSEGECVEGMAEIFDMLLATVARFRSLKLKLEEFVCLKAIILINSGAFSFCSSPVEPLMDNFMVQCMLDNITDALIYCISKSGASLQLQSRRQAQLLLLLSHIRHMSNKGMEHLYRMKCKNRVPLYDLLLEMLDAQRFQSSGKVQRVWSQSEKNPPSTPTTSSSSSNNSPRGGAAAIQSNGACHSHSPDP

As for `CC1(C)C(C=C(Cl)Cl)C1C(=O)OC(C#N)c1cccc(Oc2ccccc2)c1` (stereo not given), the outcome in assay [1], in [3], in [6], in assay [12], in assay [14] and in [15] was inactive. The call in assay [16] was inactive. Moreover, the AC50 (in general, the concentration at which the activity in the assay is half-maximal) was 22.8 µM (active) in assay [2]; 21.1 µM (active) in assay [4]; 100 µM (active) in [5]; 17.5 µM (active) in assay [7]; 63.6 µM (active) in assay [8]; 14.2 µM (active) in assay [9]. The results for the AC50 in [10], in assay [11] and in [13] were 27.8 µM (active), 2.65 µM (active) and 12.6 µM (active), respectively.

Take `C=C(C)CN(CC)c1c([N+](=O)[O-])cc(C(F)(F)F)cc1[N+](=O)[O-]`: the call in assay [17], in assay [3], in assay [12], in assay [13], in assay [15] and in assay [16] was inactive. Moreover, the AC50 in assay [2] is 11 µM (active) and 28.2 µM (active); in [4], 6.84 µM (active) and 32.4 µM (active); in assay [5], 33.3 µM (active) and 38 µM (active); in assay [7] it was 7.36 µM (active) and 44.2 µM (active); in [8], 10.5 µM (active) and 7.61 µM (active); in assay [9] it was 41 µM (active) and 23 µM (active). The AC50 in assay [10] is 43.7 µM (active) and 52.8 µM (active); in [11] it was 3.92 µM (active) and 2.8 µM (active).
